The nature of assay [1]: optical density shifts of acrAB sulA E. coli – strain DRC41, OD650, 48 h, E. coli filamentation inducer project, primary screen (AID 1152).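 Further: E. coli MC1000 strain DRC41 lacking acrAB efflux pump and sulA.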 Particulars: higher = more signal, called active from +8 up or from −8 down.
The nature of assay [2]: probe aLefty1 binding on compound microarray – biochemical, small-molecule microarray, 635/667 nm fluorescence, primary screen (AID 1153).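 Further: score merges spot fluorescence with signal-to-noise ratio from the scanned slide images.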 Particulars: higher = more signal.
A short description of assay [3]: plasmodial surface anion channel blockers, osmotic lysis – cell-based, P. falciparum Indochina, OD700, 1 h, primary screen (AID 1154). Particulars: P. falciparum Indochina infected RBC osmotic lysis, higher = more signal, called active from +8 up or from −8 down.
A short description of assay [4]: plasmodial surface anion channel blockers, osmotic lysis – cell-based, P. falciparum Indochina, OD700, 2 h, primary screen (AID 1155).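 Further: lysis reports solute entry through the parasite surface anion channel PSAC.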 Particulars: P. falciparum Indochina infected erythrocytes, higher = more signal, called active from +8 up or from −8 down.
Assay [5] in a line: changes in parasitized red cell lysis, either direction – P. falciparum Indochina, OD700, 3 h, PSAC antagonist project, primary screen (AID 1156). Particulars: P. falciparum-infected erythrocytes, osmotic lysis, higher = more signal, called active from +8 up or from −8 down.
A short description of assay [6]: plasmodial surface anion channel blockers, osmotic lysis – cell-based, P. falciparum Indochina, OD700, 18 h, primary screen (AID 1157). Particulars: P. falciparum Indochina infected erythrocytes, osmotic lysis OD700, 18 h; higher = more signal, called active from +8 up or from −8 down.
Assay [7] can be described thus: S6 kinase pathway phospho-S6 level changes – cell-based, A549, cytoblot, luminescence, serum-stimulated, primary screen (AID 1158).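 Further: serum-stimulated A549 lung adenocarcinoma cells; signal is phosphorylated S6 detected by cytoblot immunostaining with HRP secondary.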 Particulars: 5 h, higher = more signal.
The target in assay [8] is NADPH oxidase 2 (Homo sapiens) (UniProt P04839). As to the kind of experiment: compounds shifting NOX2 Amplex Red fluorescence – cell-based, HEK293-NOX2, PMA-stimulated, NOX inhibitor project, primary screen (AID 1159). Further: test concentration not given here. Particulars: 45 min, higher = more signal, called active from +8 up or from −8 down.
For assay [9], the target named is NADPH oxidase 4 (Homo sapiens) (UniProt Q9NPH5). As to the kind of experiment: compounds shifting NOX4 Amplex Red fluorescence – cell-based, HEK293-NOX4, tetracycline-induced, NOX inhibitor project, primary screen (AID 1160). Particulars: HEK293-NOX4, Amplex Red H2O2 fluorescence, 45 min; higher = more signal, called active from +8 up or from −8 down.
In assay [10] the target is NADPH oxidase 5 (Homo sapiens) (UniProt Q96PH1). As to the kind of experiment: compounds shifting NOX5 Amplex Red fluorescence – cell-based, HEK293-NOX5, NOX inhibitor project, primary screen (AID 1161). The conditions noted are these: HEK293-NOX5, ionomycin, 45 min, higher = more signal.

The values below come from PubChem BioAssay.

The source made the active and inactive calls.

Chain of NADPH oxidase 2 (Homo sapiens) (P04839 whole entry, looked up): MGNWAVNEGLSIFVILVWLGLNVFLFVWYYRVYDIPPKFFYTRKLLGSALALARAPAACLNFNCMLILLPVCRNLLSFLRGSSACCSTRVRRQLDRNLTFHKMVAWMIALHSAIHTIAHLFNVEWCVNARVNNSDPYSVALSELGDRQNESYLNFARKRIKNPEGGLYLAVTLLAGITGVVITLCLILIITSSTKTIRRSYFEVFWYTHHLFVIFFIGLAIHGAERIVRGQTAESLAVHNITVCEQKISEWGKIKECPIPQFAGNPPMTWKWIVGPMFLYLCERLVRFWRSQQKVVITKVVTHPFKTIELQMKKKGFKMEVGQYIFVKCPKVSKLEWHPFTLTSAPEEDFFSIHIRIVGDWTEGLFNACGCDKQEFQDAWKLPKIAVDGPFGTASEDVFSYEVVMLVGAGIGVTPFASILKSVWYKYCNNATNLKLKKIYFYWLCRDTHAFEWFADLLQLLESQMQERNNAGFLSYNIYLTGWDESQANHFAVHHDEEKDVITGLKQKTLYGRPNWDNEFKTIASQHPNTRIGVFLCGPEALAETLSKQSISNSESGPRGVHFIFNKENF
Chain of NADPH oxidase 4 (Homo sapiens) (Q9NPH5 whole entry, looked up): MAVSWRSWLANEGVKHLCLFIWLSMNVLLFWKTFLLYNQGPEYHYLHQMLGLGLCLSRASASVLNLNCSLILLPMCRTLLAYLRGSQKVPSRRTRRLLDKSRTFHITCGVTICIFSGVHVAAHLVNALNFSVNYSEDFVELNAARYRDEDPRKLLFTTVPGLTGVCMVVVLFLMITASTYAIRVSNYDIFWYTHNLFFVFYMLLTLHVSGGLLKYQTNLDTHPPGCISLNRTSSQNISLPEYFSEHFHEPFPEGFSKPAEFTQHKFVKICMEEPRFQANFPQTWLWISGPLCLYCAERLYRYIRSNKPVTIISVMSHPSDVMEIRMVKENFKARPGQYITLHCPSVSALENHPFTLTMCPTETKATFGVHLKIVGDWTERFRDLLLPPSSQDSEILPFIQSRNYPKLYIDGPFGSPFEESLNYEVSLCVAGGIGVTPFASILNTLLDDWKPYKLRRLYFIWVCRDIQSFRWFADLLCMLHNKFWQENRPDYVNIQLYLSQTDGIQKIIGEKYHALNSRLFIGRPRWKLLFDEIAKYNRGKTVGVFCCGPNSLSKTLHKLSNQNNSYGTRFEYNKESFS
Chain of NADPH oxidase 5 (Homo sapiens) (Q96PH1 whole entry, looked up): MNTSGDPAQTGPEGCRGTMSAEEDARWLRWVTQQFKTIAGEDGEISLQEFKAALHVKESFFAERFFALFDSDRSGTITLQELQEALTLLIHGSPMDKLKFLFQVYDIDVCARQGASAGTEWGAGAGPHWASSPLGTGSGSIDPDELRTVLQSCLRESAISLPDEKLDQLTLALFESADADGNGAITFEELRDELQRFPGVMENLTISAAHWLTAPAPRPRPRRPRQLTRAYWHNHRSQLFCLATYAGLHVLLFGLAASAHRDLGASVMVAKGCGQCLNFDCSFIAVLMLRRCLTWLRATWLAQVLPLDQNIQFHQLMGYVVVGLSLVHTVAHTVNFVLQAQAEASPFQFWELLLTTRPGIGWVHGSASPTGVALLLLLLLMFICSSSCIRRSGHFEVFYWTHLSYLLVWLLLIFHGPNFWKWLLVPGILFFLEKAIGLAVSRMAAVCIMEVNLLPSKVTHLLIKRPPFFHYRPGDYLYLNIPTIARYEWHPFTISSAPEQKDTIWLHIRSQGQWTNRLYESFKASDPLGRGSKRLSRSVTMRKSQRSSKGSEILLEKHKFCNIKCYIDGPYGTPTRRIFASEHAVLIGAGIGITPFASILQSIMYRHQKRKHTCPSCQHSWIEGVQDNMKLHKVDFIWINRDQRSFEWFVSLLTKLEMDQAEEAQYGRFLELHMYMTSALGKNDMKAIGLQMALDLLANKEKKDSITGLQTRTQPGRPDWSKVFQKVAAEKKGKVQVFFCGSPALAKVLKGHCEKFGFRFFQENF

Consider `NC(=O)[C@H]1[C@@H]2C(=O)O[C@@H](c3ccccc3)[C@@H](c3ccccc3)N2[C@@H](c2ccc(O)cc2)[C@]12C(=O)Nc1ccccc12`, for which the z-score was -0.261 (inactive) in assay [1]; 3.33 (inactive) in assay [3]; 1.23 (inactive) in assay [4]; 0.217 (inactive) in [5]; 0.515 (inactive) in assay [6]; -0.471 in assay [7]. Moreover, the z-score was -0.741 (inactive) in assay [8], -0.988 (inactive) in [9] and 0.572 in assay [10]. Further, the composite z-score in assay [2] was -0.18.
Take `[N-]=[N+]=NCc1ccccc1[C@@H]1OC(c2ccc(OCCCO)cc2)=N[C@]1(Cc1ccccc1)C(=O)NCCN1CCOCC1`: the z-score in [1] is 0.745 (inactive); in [3] it was 18 (active); in assay [4], 3.55 (inactive); in [5], 1.97 (inactive); in assay [6], 1.13 (inactive); in [7], -0.408. The z-score in [8] is -3.16 (inactive); in [9], 2.14 (inactive); in assay [10] it was 0.838. Besides, in assay [2], the composite z-score was 0.345.
Turning to `NCCCCCNC(=O)[C@H]1C[C@H]2C(=O)N[C@@H](Cc3ccccc3)C(=O)N2[C@H]1c1ccc(O)cc1`, the z-score in assay [1] was 0.097 (inactive); in assay [3] it was 3.38 (inactive); in [4], 0.288 (inactive); in [5] it was 1.54 (inactive); in [6] it was 0.204 (inactive); in assay [7], 0.0042. Moreover, the values for the z-score in [8], in assay [9] and in assay [10] were 0.354 (inactive), -0.384 (inactive) and -0.912, respectively. In assay [2], this molecule gave a composite z-score of 1.01.
For `CN(C)C(=O)[C@]1(CCS(=O)(=O)c2ccccc2)N=C(c2ccc(OCCCO)cc2)O[C@@H]1c1ccccc1`, the z-score in assay [1] was 0.0024 (inactive); in [3], 30.8 (active); in assay [4] it was 25.7 (active); in assay [5] it was 2.91 (inactive); in [6], 6.06 (inactive); in [7], 0.0637. The z-score is -0.461 (inactive) in assay [8], 1.52 (inactive) in assay [9] and -2.3 in assay [10]. The composite z-score in assay [2] is -0.0072.
Turning to `C=C(/C(=C/C[C@H](OC(=O)c1ccncc1)c1ccccc1OCCO)c1cnc2ccccc2c1)C(C)C`, the z-score is -0.227 (inactive) in assay [1]; 11.1 (active) in [3]; 1.86 (inactive) in [4]; 1.41 (inactive) in assay [5]; 0.553 (inactive) in assay [6]; 0.125 in [7]. In addition, the z-score was -1.71 (inactive) in [8], -0.391 (inactive) in assay [9] and -0.914 in [10]. For the same molecule, the composite z-score in assay [2] amounted to 0.313.
On to `C=C(/C(=C/C[C@@H](OC(C)=O)c1ccc(CO)o1)c1cc(C(=O)OC)ccc1OC)C(C)C`, for which the z-score is 0.225 (inactive) in assay [1]; 4.3 (inactive) in assay [3]; 0.758 (inactive) in assay [4]; 1.35 (inactive) in [5]; 0.479 (inactive) in assay [6]; -0.0642 in assay [7]. Besides, the z-score in assay [8] is -0.169 (inactive); in [9] it was -0.673 (inactive); in assay [10] it was -0.988. Further, the composite z-score in assay [2] is -0.0536.
For `COC(=O)[C@@]1(Cc2ccccc2)[C@H]2c3cc(C(=O)N(C)C)n(CCn4cc([N+](=O)[O-])nc4C)c3C[C@H]2CN1C(=O)c1ccccc1`, the z-score in [1] is -0.566 (inactive); in assay [3] it was -0.25 (inactive); in [4] it was -0.949 (inactive); in assay [5] it was -0.513 (inactive); in assay [6], -0.956 (inactive); in [7], 1.18. The z-score in assay [8] was 0.635 (inactive); in assay [9], 1.24 (inactive); in [10] it was -1.65. In assay [2], the composite z-score was 0.0249.
Turning to `CCOC(=O)C[C@H]1[C@H](OC(=O)c2ccccc2-c2ccccc2)[C@@H](NC(=O)c2ccccc2)c2cc(OCCCO)ccc2N1C(=O)c1ccccc1`, the z-score in [1] was -1.13 (inactive); in assay [3], 1.61 (inactive); in assay [4] it was 0.0478 (inactive); in [5], 1.11 (inactive); in [6], 0.256 (inactive); in assay [7], -0.133. For the same molecule, the z-score in assay [8] is 0.418 (inactive); in assay [9] it was 0.884 (inactive); in assay [10] it was 0.838. In assay [2], the composite z-score is -0.0547.
Take `CCOC(=O)C1=CCC(c2ccco2)N(S(=O)(=O)c2ccc(C)cc2)C1` (stereo not given): the z-score in assay [1] was 0.323 (inactive); in assay [3], 9.57 (active); in [4] it was 1.24 (inactive); in [5], 0.252 (inactive); in assay [6] it was 0.731 (inactive); in [7] it was 0.406. Further, the z-score was -0.176 (inactive) in [8], -1.26 (inactive) in assay [9] and 0.758 in assay [10]. The molecule also registered a composite z-score in assay [2] of 0.247.
With `COCC(=C=CC[C@@H](O)c1ccc(OCCO)cc1)CCO`, the z-score in [1] is 1.15 (inactive); in assay [3], 6.19 (inactive); in assay [4], 0.492 (inactive); in assay [5], 1.32 (inactive); in [6], 0.381 (inactive); in [7], 0.357. Also, the results for the z-score in assay [8], in [9] and in assay [10] were -2.03 (inactive), -0.406 (inactive) and -0.727, respectively. The same molecule registered a composite z-score in assay [2] of 0.0391.
`CCOC(=O)C[C@H]1[C@H](OC(=O)c2ccc(-c3ccccc3)cc2)[C@@H](NC(=O)CC(C)C)c2cc(OCCCO)ccc2N1C(=O)c1ccccc1`: the z-score in assay [1] was -0.674 (inactive); in assay [3], 1.18 (inactive); in assay [4], 0.389 (inactive); in assay [5], -0.0732 (inactive); in assay [6] it was 0.336 (inactive); in assay [7] it was 0.574. The results for the z-score in [8], in assay [9] and in [10] were 0.403 (inactive), -0.742 (inactive) and 1.74, respectively. The composite z-score in [2] worked out at 0.113.
On to `[N-]=[N+]=NCc1ccccc1[C@@H]1OC(c2ccc(OCCCO)cc2)=N[C@]1(Cc1ccccc1N=[N+]=[N-])C(=O)N1CCCCC1`, for which the z-score in [1] is 0.155 (inactive); in assay [3] it was 16.3 (active); in assay [4], 2.78 (inactive); in assay [5], 1.15 (inactive); in assay [6], 0.86 (inactive); in assay [7] it was 0.0177. For the same molecule, the z-score is -1.45 (inactive) in [8], 0.924 (inactive) in [9] and 1.17 in assay [10]. In addition, the composite z-score in assay [2] amounted to 0.358.
